Records with an inconclusive call do not appear. Calls of active or inactive are those of the source. Unless noted, calls follow the shape of the dose curve; as a rule, active = well fitted curve in the direction sought with a large enough effect; inconclusive = small, poorly fitted or top-dose-only effect, or another doubt; inactive = no such curve, though single readings can be large; an effect the other way counts as inactive or inconclusive. *1 amine or outer side, *2 acyl side, *3 side chain or, on linkers, in order; H or OH if unused. Where a SMILES comes first, the peptide text is derived from it. [ ]: non-standard residue; d: D form. X5 = CC(CC(O[*:1])C(=O)[*:2])C(=O)O; NMeV = CN[CH](C(=O)O)C(C)C; NMeA = CN[CH](C)C(=O)O; βAla = NCCC(=O)O
Legend:
[1] = P-glycoprotein substrates identified in KB-3-1 adenocarcinoma cell line, qHTS therapeutic library screen (AID 1346986); details: KB-3-1 parental cells viability, CellTiter-Glo, 72 h; series mostly up to 93.4 µM; also: nearly all actives have a fitted effect of over 60% in size
Outline: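 In 1536-well format, 500 cells/well received pinned compound titrations and were incubated 72 h, 5% CO2. Viability was read by CellTiter-Glo; cytotoxic if AC50 < 10 uM and efficacy >50%.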

[2] = P-glycoprotein substrates identified in KB-8-5-11 adenocarcinoma cell line, qHTS therapeutic library screen (AID 1346987); details: KB-8-5-11 (P-gp overexpressing) viability, CellTiter-Glo, 72 h; series mostly up to 44.5 µM; also: nearly all actives have a fitted effect of over 65% in size; also: potency is read from the fitted curve at half-maximal effect; as to activity change, negative = cytotoxicity: % is scaled to controls: 0 for no effect and ±100 for the full control effect
Outline: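 Luminescence from CellTiter-Glo, read 5 min after addition, quantified survival of KB-8-5-11 (P-gp-overexpressing) cells exposed to compounds for 72 h. AC50 was derived from concentration-response curves.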

[3] = target: Cytochrome P450 2D6 (Homo sapiens) (UniProt P10635); test: Cytochrome P450 family 2 subfamily D member 6 (CYP2D6) small molecule antagonists: luciferase biochemical (cell-free) qHTS assay (AID 1645840; active = well fitted curve in the direction sought with a large enough effect in the repeat runs; an effect the other way counts as inactive or inconclusive; also: nearly all actives have a fitted effect of over 55% in size; also: potency is read from the fitted curve at half-maximal effect; as to activity change, negative = inhibition: % is scaled to controls: 0 for no effect and ±100 for the full control effect); details: P450-Glo CYP2D6 enzyme, luciferin luminescence, 1 h; series mostly up to 57.4 µM
Outline: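 P450-Glo CYP2D6 system: proluciferin substrate converted by enzyme to luciferin, read by luminescence proportional to activity. Enzyme-substrate mix with compound 10 min at room temperature, then NADPH regeneration 1 h before detection reagent.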

[4] = target: Cytochrome P450 2C9 (Homo sapiens) (UniProt P11712); test: Cytochrome P450 family 2 subfamily C member 9 (CYP2C9) small molecule antagonists: luciferase biochemical (cell-free) qHTS assay (AID 1645842; active = well fitted curve in the direction sought with a large enough effect in the repeat runs; an effect the other way counts as inactive or inconclusive; also: nearly all actives have a fitted effect of over 55% in size; also: potency is read from the fitted curve at half-maximal effect); details: P450-Glo CYP2C9 enzyme assay, luciferin luminescence; series mostly up to 57.4 µM
Outline: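 P450-Glo CYP2C9 system: proluciferin substrate with enzyme in mix containing 0.4% BSA, 10 min at room temperature, then NADPH regeneration solution added and incubated 1 h at 37C. Detection reagent stopped reaction; luminescence read after 20 min as RLU.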

[5] = tested on: CRL-7250; test: Cytotoxic Profiling of Annotated Libraries Using Quantitative High-Throughput Screening (AID 1296008); details: Five cell lines viability, CellTiter-Glo ATP luminescence, 48-72 h; max response: stronger effect = lower value; also: nearly all actives have a fitted effect of over 60% in size; also: potency is read from the fitted curve at half-maximal effect; as to max response: % is scaled to controls: 0 for no effect and ±100 for the full control effect
Outline: (§1)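 Cells exposed to compounds for 48 or 72 hr at 37 degrees Celsius. Viability read as ATP-coupled luminescence with CellTiter-Glo after 10 min at room temperature.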

[6] = tested on: KB-3-1; test: as above; details: Five cell lines viability, CellTiter-Glo ATP luminescence, 48-72 h; max response: stronger effect = lower value
Outline: as §1

[7] = tested on: HACAT; test: qHTS assay to identify novel small-molecules to repurpose for Merkel cell carcinoma treatment (AID 1296009); details: MCC and control cell lines, CellTiter-Glo viability, 72 h; at 44.8 µM (top of the series) unless noted; also: nearly all actives have a fitted effect of over 60% in size
Outline: (§2)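 Dose-response viability screen; 72 hr exposure at 37 degree celsius; CellTiter-Glo added, 10 min room temperature, luminescence read; RLUs scaled between no-cell and DMSO wells.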

[8] = tested on: HeLa; test: Primary qHTS to identify gynecologic anti-cancer compounds using libraries of approved drugs and bioactive compounds (AID 1345084); details: Gynecologic cancer cell panel viability, ATPlite luminescence, 48 h; series mostly up to 57.5 µM; also: nearly all actives have a fitted effect of over 55% in size; also: potency is read from the fitted curve at half-maximal effect; as to activity change, negative = cytotoxicity: % is scaled to controls: 0 for no effect and ±100 for the full control effect
Outline: (§3)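 In this quantitative HTS, cell killing is estimated from loss of ATP-dependent luciferase light. Cells see five compound concentrations over a 48 h exposure.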

[9] = tested on: SKOV3; test: as above; details: Gynecologic cancer cell panel viability, ATPlite luminescence, 48 h; series mostly up to 57.5 µM
Outline: as §3

[10] = Primary qHTS for inhibitors of nuclear receptor binding SET domain protein 2 (NSD2) in an isogenic RCH-ACV NSD2 p.E1099K mutant (9B) (AID 1645876); details: RCH-ACV NSD2 E1099K (9B) viability, CellTiter-Glo, 72 h; series mostly up to 44.9 µM; also: nearly all actives have a fitted effect of over 70% in size; also: potency is read from the fitted curve at half-maximal effect
[11] = Primary qHTS for inhibitors of nuclear receptor binding SET domain protein 2 (NSD2) in an RCH-ACV wild type WT cells (2C) (AID 1645877); details: RCH-ACV (leukaemia line) NSD2 WT (2C) viability, CellTiter-Glo, 72 h; series mostly up to 44.9 µM; also: nearly all actives have a fitted effect of over 70% in size; also: potency is read from the fitted curve at half-maximal effect
[12] = tested on: CAOV3; test: Primary qHTS to identify gynecologic anti-cancer compounds using libraries of approved drugs and bioactive compounds (AID 1345084); details: Gynecologic cancer cell panel viability, ATPlite luminescence, 48 h; series mostly up to 57.5 µM; also: nearly all actives have a fitted effect of over 55% in size; also: potency is read from the fitted curve at half-maximal effect
Outline: as §3

[13] = tested on: CRL-7250; test: qHTS assay to identify novel small-molecules to repurpose for Merkel cell carcinoma treatment (AID 1296009); details: MCC and control cell lines, CellTiter-Glo viability, 72 h; series mostly up to 92 µM; also: nearly all actives have a fitted effect of over 60% in size
Outline: as §2

[14] = target: Catechol O-methyltransferase (Homo sapiens) (UniProt P21964); test: Confirmatory Screen for Target Class Profiling of Small Molecule Inhibitors of Methyltransferases (AID 1745852); details: MTase-Glo luminescence, SAH detection, recombinant enzyme; measured here: COMT max response; stronger effect = lower value
[15] = target: Guanidinoacetate N-methyltransferase (Homo sapiens) (UniProt Q14353); test: as above; details: MTase-Glo luminescence, SAH detection, recombinant enzyme; activity change, negative = inhibition: at 57.3 µM (top of the series) unless noted; series mostly up to 57.3 µM
[16] = target: Nicotinamide N-methyltransferase (Homo sapiens) (UniProt P40261); test: as above; details: MTase-Glo luminescence, SAH detection, recombinant enzyme; measured here: NNMT max response; stronger effect = lower value
[17] = target: Phenylethanolamine N-methyltransferase (Homo sapiens) (UniProt P11086); test: as above; details: MTase-Glo luminescence, SAH detection, recombinant enzyme; measured here: PNMT max response; stronger effect = lower value
[18] = tested on: NIH3T3; test: qHTS assay to identify novel small-molecules to repurpose for Merkel cell carcinoma treatment (AID 1296009); details: MCC and control cell lines, CellTiter-Glo viability, 72 h; at 44.8 µM (top of the series) unless noted; also: nearly all actives have a fitted effect of over 60% in size
Outline: as §2

Chain of Cytochrome P450 2D6 (Homo sapiens) (P10635 whole entry, looked up): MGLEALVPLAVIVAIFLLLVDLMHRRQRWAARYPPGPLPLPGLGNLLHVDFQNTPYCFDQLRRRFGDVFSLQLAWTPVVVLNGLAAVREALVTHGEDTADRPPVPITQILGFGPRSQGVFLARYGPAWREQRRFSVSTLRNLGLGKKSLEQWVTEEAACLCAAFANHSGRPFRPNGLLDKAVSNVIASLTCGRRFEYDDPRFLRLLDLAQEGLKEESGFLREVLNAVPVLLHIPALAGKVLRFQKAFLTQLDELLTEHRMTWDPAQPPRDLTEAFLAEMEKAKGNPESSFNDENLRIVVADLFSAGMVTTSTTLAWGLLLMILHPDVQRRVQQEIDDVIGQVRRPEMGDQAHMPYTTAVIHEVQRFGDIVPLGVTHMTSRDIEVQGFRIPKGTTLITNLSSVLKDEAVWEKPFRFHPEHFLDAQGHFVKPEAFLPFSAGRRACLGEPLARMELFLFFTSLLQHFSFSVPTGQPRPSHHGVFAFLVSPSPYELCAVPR
Chain of Cytochrome P450 2C9 (Homo sapiens) (P11712 whole entry, looked up): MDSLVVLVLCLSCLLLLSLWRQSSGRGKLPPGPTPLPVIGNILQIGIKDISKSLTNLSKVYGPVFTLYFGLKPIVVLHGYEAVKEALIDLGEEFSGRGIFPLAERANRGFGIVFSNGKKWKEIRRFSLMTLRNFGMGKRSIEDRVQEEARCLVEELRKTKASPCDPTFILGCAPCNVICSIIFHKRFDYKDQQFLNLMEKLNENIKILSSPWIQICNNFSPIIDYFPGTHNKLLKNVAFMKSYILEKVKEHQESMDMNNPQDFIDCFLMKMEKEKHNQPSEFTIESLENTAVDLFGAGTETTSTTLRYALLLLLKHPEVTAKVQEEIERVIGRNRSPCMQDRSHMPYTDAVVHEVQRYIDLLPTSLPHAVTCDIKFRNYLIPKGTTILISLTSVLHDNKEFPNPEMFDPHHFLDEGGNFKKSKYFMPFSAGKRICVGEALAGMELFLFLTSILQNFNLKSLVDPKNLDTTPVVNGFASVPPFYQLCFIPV
Chain of Nicotinamide N-methyltransferase (Homo sapiens) (P40261 whole entry, looked up): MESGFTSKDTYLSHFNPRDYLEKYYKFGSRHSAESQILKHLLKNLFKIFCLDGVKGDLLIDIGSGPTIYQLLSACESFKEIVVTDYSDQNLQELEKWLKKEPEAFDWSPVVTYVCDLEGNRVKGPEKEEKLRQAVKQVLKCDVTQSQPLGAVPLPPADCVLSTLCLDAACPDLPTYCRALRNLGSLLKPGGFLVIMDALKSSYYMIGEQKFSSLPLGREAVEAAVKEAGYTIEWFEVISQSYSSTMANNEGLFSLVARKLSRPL
Chain of Catechol O-methyltransferase (Homo sapiens) (P21964 whole entry, looked up): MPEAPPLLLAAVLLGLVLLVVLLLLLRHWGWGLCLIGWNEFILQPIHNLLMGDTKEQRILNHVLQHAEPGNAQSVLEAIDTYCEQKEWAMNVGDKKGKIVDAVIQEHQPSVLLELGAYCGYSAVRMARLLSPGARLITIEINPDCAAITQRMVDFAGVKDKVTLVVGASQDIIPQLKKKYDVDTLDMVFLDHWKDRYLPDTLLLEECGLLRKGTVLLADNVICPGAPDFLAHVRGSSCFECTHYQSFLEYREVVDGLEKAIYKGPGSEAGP
Chain of Phenylethanolamine N-methyltransferase (Homo sapiens) (P11086 whole entry, looked up): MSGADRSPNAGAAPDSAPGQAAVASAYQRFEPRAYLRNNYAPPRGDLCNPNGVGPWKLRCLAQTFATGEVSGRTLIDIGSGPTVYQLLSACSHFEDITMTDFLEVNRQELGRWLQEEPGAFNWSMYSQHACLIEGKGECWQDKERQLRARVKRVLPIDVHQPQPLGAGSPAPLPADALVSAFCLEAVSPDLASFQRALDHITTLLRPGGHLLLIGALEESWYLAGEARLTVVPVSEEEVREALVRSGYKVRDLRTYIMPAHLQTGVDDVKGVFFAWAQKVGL

O=S(=O)(c1ccccc1F)N1CCOc2c(N3CCNCC3)cccc21
active: Potency [4] 9520 nM
inactive: Potency [1] | Potency [2] | Potency [3] | max response [5] 2.13% | outcome [6] | outcome [7] | Potency [8] | Potency [9]

CCC1CN2CCC3(C(=O)Nc4cccc(O)c43)C2CC1/C(=C/OC)C(=O)OC (centres undefined)
inactive: Potency [2] | Potency [10] | Potency [11] | max response [5] -15.5% | outcome [7] inactive [at 17.4 µM] | Potency [12] | Potency [8] | Potency [9]

COC(=O)[C@@]1(C)C(=O)C=C[C@]2(C)c3c(O)cc(C(C)C)cc3[C@H](O)[C@@H](OC(C)=O)C12 (some centres undefined)
inactive: Potency [2] | outcome [5] | Potency [13] | outcome [7] inactive [at 17.4 µM] | Potency [12] | Potency [8] | Potency [9]

CC(O)(c1ccccc1)C(Cc1ccc(Cl)cc1)n1cncn1 (centres undefined)
active: Potency [4] 952 nM
inactive: max response [5] 0.336% | max response [6] -4.41% | outcome [7] | Potency [12] | Potency [8] | Potency [9]

C=C1C(=O)O[C@@H]2[C@H]3C(=C)[C@@H](O)C[C@H]3C(=C)C[C@@H](O)[C@@H]12
active: Potency [10] 16300 nM | Potency [11] 6490 nM
inactive: Potency [2] | max response [5] -8.41% | max response [6] 6.92% | Potency [12] | Potency [8] | Potency [9]

COc1ccc2[nH]c(-c3ccccc3)c(CCN(C)C)c2c1
inactive: Potency [2] | outcome [5] | Potency [13] | outcome [7] | Potency [12] | Potency [8] | Potency [9]
active: Potency [3] 2130 nM | Potency [4] 16900 nM

CC12Cc3cn[nH]c3C=C1CCC1C2CCC2(C)C1CCC2(C)O (centres undefined)
inactive: outcome [5] | Potency [13] | Potency [12] | Potency [8] | Potency [9]

C/C=C1/CN2CC[C@]34C(=Nc5ccccc53)[C@@H]2C[C@@H]1[C@H]4C(=O)OC
inactive: Potency [2] | Potency [10] | Potency [11] | max response [5] 2.71% | max response [6] -1.68% | Potency [12] | Potency [8] | Potency [9]

Clc1ccc([C@]23CNC[C@H]2C3)cc1Cl
inactive: Potency [10] | Potency [11] | max response [5] -9.42% | max response [6] -2.06% | outcome [7] | Potency [12] | Potency [8]
-0.0723%: activity [14]
-90.8%: activity [17]
2.99%: activity change, negative = inhibition [15]
-7.01%: activity [16]

CC(=O)C1CCC2C3CCC4C[C@@H](O)CCC4(C)C3CCC12C (some centres undefined)
inactive: max response [5] 3.25% | max response [6] 0.129% | outcome [18] | Potency [12]

CC(=O)OC[C@]12[C@H](OC(C)=O)C(=O)[C@@H]3[C@@H](O)[C@@]14O[C@@]3(C)COC(=O)c1cccnc1[C@@H](C)[C@H](C)C(=O)O[C@@H]([C@H](OC(C)=O)[C@@H]2OC(C)=O)[C@]4(C)O
inactive: Potency [2] | outcome [5] | max response [6] 7.87% | outcome [7] inactive [at 17.4 µM] | Potency [12] | Potency [8] | Potency [9]

CCOP(=O)(OCC)Oc1ccc2c(C)cc(=O)oc2c1
inactive: Potency [11] | max response [5] -4.98% | max response [6] -1.13% | Potency [12] | Potency [8] | Potency [9]

O=C(N[C@H]1CN2CCC1CC2)c1cc2cccc(Cl)c2s1
active: Potency [3] 16900 nM
inactive: Potency [4] | max response [5] -12.3% | max response [6] 2.28% | Potency [8] | Potency [9]

CCC(C)C1NC(=O)C2CCCN2C(=O)C(CC(C)C(=O)O)OC(=O)CCNC(=O)C(C)N(C)C(=O)C(C(C)C)N(C)C1=O (centres undefined) (cyclo([X5]PI[NMeV][NMeA][βAla]); configuration not given here)
inactive: Potency [1] | Potency [2] | Potency [10] | Potency [11] | max response [5] -24.2% | outcome [6] | Potency [12] | Potency [8] | Potency [9]

C[C@]12CC[C@@H](O[C@@H]3O[C@H](CO)[C@@H](O)[C@H](O)[C@H]3O)C[C@@]1(O)CCC1C2CC[C@]2(C)[C@@H](C3=CC(=O)OC3)CC[C@]12O (some centres undefined)
inactive: outcome [18] inactive [at 17.4 µM]
active: Potency [2] 159 nM | Potency [10] 79.6 nM | Potency [11] 112 nM | Potency [5] 126 nM | Potency [6] 200 nM | Potency [12] 501 nM | Potency [9] 355 nM

C=C[C@H]1CN2CCC1C[C@H]2[C@H](O)c1ccnc2ccccc12 (some centres undefined)
inactive: Potency [2] | Potency [10] | Potency [11] | max response [5] -4.97% | max response [6] 2.39% | Potency [12] | Potency [8] | Potency [9]

C/C=C(\C)C(=O)OC1C2C3(C)CCC(OC4CC(OC)C(OC5OC(C)C(O)C(OC)C5O)C(C)O4)CC3CCC23OC32CCC(C(C)=O)C2(C)C1OC(=O)/C(C)=C/C (centres undefined)
inactive: activity change, negative = cytotoxicity [2] -5.07% [at 9.29 µM] | activity change, negative = viability loss [10] -17.6% [at 9.23 µM] | activity change, negative = cell killing [11] -23.1% [at 9.23 µM] | max response [5] -2.9% | max response [6] -21.8% | outcome [7] inactive [at 9.27 µM] | activity change, negative = cytotoxicity [12] 0.328% [at 11.6 µM] | activity change, negative = cytotoxicity [8] 13% [at 11.6 µM] | activity change, negative = cytotoxicity [9] -30.2% [at 11.6 µM]
